D2 antagonist: antagonizes the human D2 dopamine receptor | inhibition, % at 10 µM | 340,000 compounds, 2% hits | HEK293 TREx D2 cells, calcium flux, dopamine EC80 | P14416; in the data active means inhibition above about 30%; inactive means below that, where a call was filed
Target sequence (P14416 whole entry, looked up): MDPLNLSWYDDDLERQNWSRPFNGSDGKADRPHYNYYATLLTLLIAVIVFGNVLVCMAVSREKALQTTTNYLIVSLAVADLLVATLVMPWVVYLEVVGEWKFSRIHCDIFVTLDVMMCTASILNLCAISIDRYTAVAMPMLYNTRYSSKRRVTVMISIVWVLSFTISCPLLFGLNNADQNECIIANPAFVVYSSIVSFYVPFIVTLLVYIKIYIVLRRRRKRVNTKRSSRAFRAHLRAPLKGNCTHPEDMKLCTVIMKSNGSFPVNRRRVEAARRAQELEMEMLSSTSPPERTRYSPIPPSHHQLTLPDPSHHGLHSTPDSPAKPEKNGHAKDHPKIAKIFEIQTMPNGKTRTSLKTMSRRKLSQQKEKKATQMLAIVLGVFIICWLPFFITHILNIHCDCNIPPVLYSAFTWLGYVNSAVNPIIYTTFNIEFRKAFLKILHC
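Tetracycline-induced HEK293 T-REx cells expressing D2 force-coupled to calcium signalling were dye-loaded, exposed to compound for 180 s, then challenged with an EC80 of dopamine; calcium flux was followed kinetically for a further 180 s.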
D2 PAM-1: positive allosteric modulators of human D2 dopamine receptor. P14416. HEK293 T-REx D2, calcium flux, EC20 dopamine potentiation. potentiation, % at 10 µM. 340,000 compounds, 0.34% hits;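 active means potentiation over 3 SD above the plate norm, cut at about 30% in these data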
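Potentiation of an EC20 dopamine calcium response measured kinetically over 180 s, after a preceding 180 s compound-only read flagging agonists. Cells: inducible Hek293 Trex D2 line, 4000/well, cultured overnight at 30 C before dye loading.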
D2 PAM-2: human D2 receptor positive allosteric modulation; DiscoveRx D2 beta-arrestin cells, luminescence, 90 min; 100% = 57 uM dopamine signal; 360,000 compounds, 0.23% hits; potentiation, % (concentration not given with the values); in the data active means potentiation above about 50%; inconclusive means mostly about 30% to 49%
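PathHunter beta-arrestin assay in DiscoveRx D2 cells. Compounds were added with an EC20 of dopamine (50 nM final) for 90 min at 37 deg C. Luminescence was read 1 h after detection reagent, with 57 uM dopamine as the EC100 control.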
D2 ag-1: activates the human D2 dopamine receptor. activation, % at 2 µM. HEK293 T-REx D2 cells, calcium flux agonist mode. 340,000 compounds, 0.53% hits. P14416;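 active means activation over 3 SD above normal in the single-dose calcium agonist read, cut at about 30% in these data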
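In this primary screen, compounds producing a positive calcium signal within 180 s of addition to tetracycline-induced, force-coupled HEK293 Trex D2 cells are flagged; cells are dye-loaded with a no-wash calcium kit beforehand.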
D2 ag-2: activates the human D2 dopamine receptor. activation, % (concentration not given with the values). DiscoveRx PathHunter D2 beta-arrestin, luminescence, 90 min; 100% = 57 uM dopamine signal. P14416. AID 624465. 360,000 compounds, 0.084% hits; in the data active means activation above about 40%; inconclusive means between about 15% and that limit
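Agonist mode: compounds alone added to overnight-plated D2 PathHunter cells for 90 min at 37 C, with 57 uM final dopamine (EC100) defining full response. Beta-arrestin recruitment detected by chemiluminescent reagent, read after 1 h at ambient temperature.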
D3 ag: confirmation of human D3 dopamine receptor agonists, beta-arrestin | shares compounds with D2 ag-1 | DiscoveRx D3 beta-arrestin cells, luminescence, 90 min | Potency, µM (top dose mostly 76.9 µM), usual class: activators | 2,300 compounds, 4% hits | AID 720506; further: nearly all actives have a fitted effect of over 70% in size
D2 ag-3: counter-screen for D3 agonists: human D2 dopamine receptor agonism. shares compounds with D2 ag-1. Potency, µM (titrated, usually from 76.9 µM), hits mostly activators. 2,300 compounds, 5.9% hits. AID 720507. DiscoveRx PathHunter D2 beta-arrestin, luminescence, 90 min; response scale: percent relative to full dopamine signal; further: nearly all actives have a fitted effect of over 70% in size
Numbers stand for hits. Only some compounds are listed: those with a hit (about 2.4% of all), similar ones and a draw of the others. Unless noted, the call rests on the fitted dose curve; in most records, active means well fitted activation curve with a large enough effect; inconclusive means small, poorly fitted or top-dose-only effect; inactive means flat fitted curve, though single readings scatter.

How did Cc1ccc(N2CCN(CCCCN3C(=O)C4CCCN4C3=O)CC2)cc1 (stereo not given) do in these assays?
D2 PAM-1: inactive; D2 PAM-2: inactive; D2 ag-2: inactive

What do the screens show for `FC(F)(F)c1ccccc1NC(=S)N1CCCC1`?
D2 antagonist: inactive; D2 PAM-1: inactive; D2 PAM-2: inactive; D2 ag-1: inactive; D2 ag-2: inactive

Results for CC(=O)Nc1ccc(NC(=O)CN2CCN(c3ccccn3)CC2)cc1 ?
D2 antagonist: 84; D2 PAM-1: inactive; D2 PAM-2: inactive; D2 ag-1: 82; D2 ag-2: inconclusive; D3 ag: inconclusive; D2 ag-3: inconclusive

Results for CCc1ccc(CN2CCN(c3ncccn3)CC2)cc1 ?
D2 antagonist: 94.8; D2 PAM-1: inactive; D2 PAM-2: inconclusive; D2 ag-1: 76.6; D2 ag-2: 75.0; D3 ag: inconclusive; D2 ag-3: 0.562µM

What do the screens show for `COc1ccc(OC)c(CNc2ncc(-c3ccc(Cl)cc3)n2C)c1`?
D2 PAM-1: inactive; D2 ag-1: inactive

How did Cc1ccc2scc(N3CCN(c4ccccc4)CC3)c(=O)c2c1 do in these assays?
D2 PAM-1: inactive; D2 ag-1: inactive

How did Cc1cc(S(=O)(=O)Nc2ccc(C(=O)O)cc2)c(C)c(S(=O)(=O)c2ccc(Cl)cc2)c1 do in these assays?
D2 ag-1: inactive

How did Cc1ccc(C(=O)N/N=C\c2ccc(-c3ccc([N+](=O)[O-])cc3)o2)cn1 do in these assays?
D2 antagonist: inactive; D2 PAM-1: inactive; D2 PAM-2: inactive; D2 ag-1: inactive; D2 ag-2: inactive

How did CCN(CC(=O)Nc1ccccc1C(F)(F)F)C(=O)c1ccccc1Sc1ccccc1C#N do in these assays?
D2 antagonist: inactive; D2 PAM-1: inactive; D2 PAM-2: inactive; D2 ag-1: inactive; D2 ag-2: inactive; D3 ag: inactive; D2 ag-3: inactive

Results for N#Cc1c(/N=C\c2ccc(O)c([N+](=O)[O-])c2)sc2c1CCCC2 ?
D2 antagonist: inactive; D2 PAM-1: inactive; D2 PAM-2: inactive; D2 ag-1: 66.6; D2 ag-2: inconclusive; D3 ag: inconclusive; D2 ag-3: inactive

How did Cc1ccc(S(=O)(=O)NC(=O)C2(C)CCN2C(=O)C2CCCCC2)nc1 (stereo not given) do in these assays?
D2 PAM-2: inactive; D2 ag-2: inactive

Results for CCOC(=O)CC1Sc2ccccc2NC1=O (stereo not given) ?
D2 antagonist: inactive; D2 PAM-1: inactive; D2 PAM-2: inactive; D2 ag-2: inactive

What do the screens show for `Cc1ccc(CN2CCN(c3ccccn3)CC2)s1`?
D2 antagonist: 94; D2 PAM-1: inactive; D2 PAM-2: 68; D2 ag-1: inactive; D2 ag-2: 65; D3 ag: inconclusive; D2 ag-3: 0.16µM

How did O=C(Cn1cnc2ccccc2c1=O)N1CCN(Cc2ccc3c(c2)OCO3)CC1 do in these assays?
D2 antagonist: 55; D2 PAM-1: inactive; D2 PAM-2: inactive; D2 ag-1: 50; D2 ag-2: inconclusive; D3 ag: inactive; D2 ag-3: inconclusive

How did Cc1nn(C(C)C(=O)N2CCN(c3ccc(Cl)cc3)CC2)c(=O)c2cc3occc3n12 (stereo not given) do in these assays?
D2 PAM-1: inactive; D2 ag-1: inactive

Results for Cc1ccc(S(=O)(=O)N2CCN(C(=O)COC(=O)CSc3cc(C)ccc3C)CC2)c(C)c1 ?
D2 antagonist: inactive; D2 PAM-1: inactive; D2 PAM-2: inactive; D2 ag-1: inactive; D2 ag-2: inactive; D3 ag: inactive; D2 ag-3: inactive

What do the screens show for `COc1ccc(-c2[nH]ncc2CN2CCN(c3ccccn3)CC2)c(OC)c1`?
D2 antagonist: 57; D2 PAM-1: inactive; D2 PAM-2: inactive; D2 ag-1: 69; D2 ag-2: inactive; D3 ag: inactive; D2 ag-3: inactive

How did COc1ccccc1C(=O)N(Cc1nc(-c2ccc(Cl)cc2)no1)C(C)C do in these assays?
D2 antagonist: inactive; D2 PAM-1: inactive; D2 PAM-2: inactive; D2 ag-1: 51; D2 ag-2: inactive; D3 ag: inactive; D2 ag-3: inactive

Screens from PubChem BioAssay.
